Experimental data as given in PubChem BioAssay.
Active and inactive are the calls of the source.

What was measured:
[1] = optical density shifts of acrAB sulA E. coli – strain DRC41, OD650, 48 h, E. coli filamentation inducer project, primary screen (AID 1152); conditions: higher = more signal, called active from +8 up or from −8 down;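 further: E. coli MC1000 strain DRC41 lacking acrAB efflux pump and sulA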
[2] = probe aLefty1 binding on compound microarray – biochemical, small-molecule microarray, 635/667 nm fluorescence, primary screen (AID 1153); conditions: higher = more signal;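 further: score merges spot fluorescence with signal-to-noise ratio from the scanned slide images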
[3] = plasmodial surface anion channel blockers, osmotic lysis – cell-based, P. falciparum Indochina, OD700, 1 h, primary screen (AID 1154); conditions: P. falciparum Indochina infected RBC osmotic lysis, higher = more signal, called active from +8 up or from −8 down
[4] = plasmodial surface anion channel blockers, osmotic lysis – cell-based, P. falciparum Indochina, OD700, 2 h, primary screen (AID 1155);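 further: lysis reports solute entry through the parasite surface anion channel PSAC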; conditions: P. falciparum Indochina infected erythrocytes, higher = more signal, called active from +8 up or from −8 down
[5] = changes in parasitized red cell lysis, either direction – P. falciparum Indochina, OD700, 3 h, PSAC antagonist project, primary screen (AID 1156); conditions: P. falciparum-infected erythrocytes, osmotic lysis, higher = more signal, called active from +8 up or from −8 down
[6] = plasmodial surface anion channel blockers, osmotic lysis – cell-based, P. falciparum Indochina, OD700, 18 h, primary screen (AID 1157); conditions: P. falciparum Indochina infected erythrocytes, osmotic lysis OD700, 18 h; higher = more signal, called active from +8 up or from −8 down
[7] = S6 kinase pathway phospho-S6 level changes – cell-based, A549, cytoblot, luminescence, serum-stimulated, primary screen (AID 1158); conditions: 5 h, higher = more signal;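 further: serum-stimulated A549 lung adenocarcinoma cells; signal is phosphorylated S6 detected by cytoblot immunostaining with HRP secondary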
[8] = target: NADPH oxidase 2 (Homo sapiens) (UniProt P04839); experiment: compounds shifting NOX2 Amplex Red fluorescence – cell-based, HEK293-NOX2, PMA-stimulated, NOX inhibitor project, primary screen (AID 1159); conditions: 45 min, higher = more signal, called active from +8 up or from −8 down; further: test concentration not given here
NADPH oxidase 2 (Homo sapiens), sequence (P04839 whole entry, looked up): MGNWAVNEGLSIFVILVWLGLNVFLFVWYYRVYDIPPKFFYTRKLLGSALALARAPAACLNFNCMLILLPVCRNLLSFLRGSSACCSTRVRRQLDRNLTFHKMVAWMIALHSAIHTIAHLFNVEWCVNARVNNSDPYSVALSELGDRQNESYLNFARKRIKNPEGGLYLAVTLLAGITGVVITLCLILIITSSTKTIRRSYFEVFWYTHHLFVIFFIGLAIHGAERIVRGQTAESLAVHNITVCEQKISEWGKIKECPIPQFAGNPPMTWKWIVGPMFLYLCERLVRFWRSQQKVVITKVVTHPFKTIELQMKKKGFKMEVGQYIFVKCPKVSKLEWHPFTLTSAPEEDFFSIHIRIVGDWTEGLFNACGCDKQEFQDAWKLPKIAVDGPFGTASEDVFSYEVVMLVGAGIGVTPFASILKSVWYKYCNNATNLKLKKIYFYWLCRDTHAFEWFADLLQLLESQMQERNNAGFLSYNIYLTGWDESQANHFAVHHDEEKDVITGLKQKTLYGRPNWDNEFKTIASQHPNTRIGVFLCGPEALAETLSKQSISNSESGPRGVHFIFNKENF

[9] = target: NADPH oxidase 4 (Homo sapiens) (UniProt Q9NPH5); experiment: compounds shifting NOX4 Amplex Red fluorescence – cell-based, HEK293-NOX4, tetracycline-induced, NOX inhibitor project, primary screen (AID 1160); conditions: HEK293-NOX4, Amplex Red H2O2 fluorescence, 45 min; higher = more signal, called active from +8 up or from −8 down
NADPH oxidase 4 (Homo sapiens), sequence (Q9NPH5 whole entry, looked up): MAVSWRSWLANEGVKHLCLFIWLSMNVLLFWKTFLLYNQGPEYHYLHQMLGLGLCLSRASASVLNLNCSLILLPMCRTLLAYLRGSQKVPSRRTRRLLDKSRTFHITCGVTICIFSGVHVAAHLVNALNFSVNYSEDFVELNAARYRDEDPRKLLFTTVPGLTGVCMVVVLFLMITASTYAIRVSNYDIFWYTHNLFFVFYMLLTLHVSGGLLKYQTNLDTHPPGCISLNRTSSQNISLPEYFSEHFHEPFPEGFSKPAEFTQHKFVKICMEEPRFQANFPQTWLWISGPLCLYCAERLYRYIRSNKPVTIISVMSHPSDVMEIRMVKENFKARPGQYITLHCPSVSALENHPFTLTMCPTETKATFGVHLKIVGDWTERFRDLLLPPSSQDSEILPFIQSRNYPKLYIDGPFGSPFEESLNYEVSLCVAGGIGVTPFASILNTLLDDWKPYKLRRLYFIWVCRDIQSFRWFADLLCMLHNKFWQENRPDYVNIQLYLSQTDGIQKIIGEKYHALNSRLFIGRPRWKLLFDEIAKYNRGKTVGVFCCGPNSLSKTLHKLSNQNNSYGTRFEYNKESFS

[10] = target: NADPH oxidase 5 (Homo sapiens) (UniProt Q96PH1); experiment: compounds shifting NOX5 Amplex Red fluorescence – cell-based, HEK293-NOX5, NOX inhibitor project, primary screen (AID 1161); conditions: HEK293-NOX5, ionomycin, 45 min, higher = more signal
NADPH oxidase 5 (Homo sapiens), sequence (Q96PH1 whole entry, looked up): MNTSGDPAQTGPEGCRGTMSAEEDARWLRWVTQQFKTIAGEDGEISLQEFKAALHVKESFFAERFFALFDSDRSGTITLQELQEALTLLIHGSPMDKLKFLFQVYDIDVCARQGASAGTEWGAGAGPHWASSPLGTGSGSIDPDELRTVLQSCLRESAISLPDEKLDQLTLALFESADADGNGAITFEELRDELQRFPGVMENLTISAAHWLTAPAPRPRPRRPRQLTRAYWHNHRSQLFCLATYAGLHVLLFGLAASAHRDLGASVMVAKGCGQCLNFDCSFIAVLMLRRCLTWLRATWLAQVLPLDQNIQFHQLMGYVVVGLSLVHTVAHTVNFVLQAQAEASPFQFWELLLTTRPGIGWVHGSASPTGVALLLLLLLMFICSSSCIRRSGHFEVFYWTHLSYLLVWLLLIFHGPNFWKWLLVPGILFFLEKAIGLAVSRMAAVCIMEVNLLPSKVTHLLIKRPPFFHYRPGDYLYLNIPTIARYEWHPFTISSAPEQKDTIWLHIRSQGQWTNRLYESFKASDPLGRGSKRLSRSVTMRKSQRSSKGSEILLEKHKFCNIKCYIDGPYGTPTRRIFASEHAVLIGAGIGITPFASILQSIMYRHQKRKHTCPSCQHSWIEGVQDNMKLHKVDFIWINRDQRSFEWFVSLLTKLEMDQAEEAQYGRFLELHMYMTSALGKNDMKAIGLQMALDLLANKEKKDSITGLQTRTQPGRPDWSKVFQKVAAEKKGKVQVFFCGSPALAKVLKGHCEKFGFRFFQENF

[11] = compound effects on lung adenocarcinoma cell viability – A549, calcein-AM fluorescence, 48 h, basal, profiling panel (AID 1162); conditions: higher = more signal; further: test concentration not given here
[12] = compound effects on differentiated 3T3-L1 adipocyte viability – cell-based, 3T3-L1 adipocytes, calcein-AM fluorescence, 48 h, basal, profiling panel (AID 1163); conditions: 3T3-L1 adipocytes viability, higher = more signal; further: test concentration not given here
[13] = compound effects on hepatocellular carcinoma cell viability – HepG2, calcein-AM fluorescence, 48 h, basal, profiling panel (AID 1164); conditions: higher = more signal; further: test concentration not given here
[14] = compound effects on multiple myeloma cell viability – MM1S, calcein-AM fluorescence, 48 h, basal, profiling panel (AID 1165); conditions: higher = more signal; further: test concentration not given here
[15] = calcein-AM signal in unstimulated myeloma cells – cell-based, calcein-AM fluorescence, 48 h, PK04 Diversity Set, profiling panel (AID 1166); conditions: RPMI8226 myeloma viability, higher = more signal;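 further: cells grown under basal conditions without added stimulus; test concentration not given here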
[16] = JC-1 mitochondrial signal, unstimulated HepG2 cells – cell-based, JC-1 fluorescence, 24 h, 100 nL compound, profiling panel (AID 1167); conditions: HepG2 mitochondrial potential, higher = more signal; further: test concentration not given here
[17] = JC-1 mitochondrial signal, unstimulated adipocytes – cell-based, JC-1 fluorescence, 3T3-L1 adipocytes, 24 h, 100 nL compound, profiling panel (AID 1168); conditions: JC-1 mitochondrial fluorescence, higher = more signal, called active from +8 up or from −8 down; further: test concentration not given here
[18] = JC-1 mitochondrial signal, unstimulated myeloma cells – cell-based, JC-1 fluorescence, RPMI8226, 24 h, 100 nL compound, profiling panel (AID 1169); conditions: JC-1 mitochondrial potential fluorescence, higher = more signal; further: test concentration not given here
[19] = JC-1 mitochondrial signal, unstimulated MM1S myeloma – cell-based, JC-1 fluorescence, 24 h, 100 nL compound, profiling panel (AID 1170); conditions: MM1S mitochondrial potential, higher = more signal; further: test concentration not given here
[20] = resazurin metabolic signal in A549 cells – cell-based, resazurin fluorescence, 24 h, PK04 Diversity Set, profiling panel (AID 1171); conditions: A549 viability, higher = more signal, called active from +8 up or from −8 down; further: test concentration not given here

Row | SMILES | z-score [1] | composite z-score [2] | z-score [3] | z-score [4] | z-score [5] | z-score [6] | z-score [7] | z-score [8] | z-score [9] | z-score [10] | z-score [11] | z-score [12] | z-score [13] | z-score [14] | z-score [15] | z-score [16] | z-score [17] | z-score [18] | z-score [19] | z-score [20]
1 | C[C@H]1NC(=O)[C@@H](C)NC(=O)[C@@]23C(=O)N[C@@H](Cc4ccccc4)C2[C@H](C)[C@@]2(C)O[C@H]2C3/C=C/C/C=C\CNC1=O (stereo not given in full) | 2.35 (inactive) | -0.245 | 1.27 (inactive) | 0.279 (inactive) | 0.234 (inactive) | 0.157 (inactive) | 0.52 | 0.248 (inactive) | -0.848 (inactive) | 0.442 | 0.0575 | 0.43 | 0.205 | -0.0933 | -0.0009 | 1.24 | 0.408 (inactive) | -0.266 | 1.66 | 0.381 (inactive)
2 | O=C1C2C=CC(C(O)Cc3ccccc3)N(Nc3ccc([N+](=O)[O-])cc3)C2C(=O)N1c1ccccc1 (stereo not given) | -0.458 (inactive) | 0.769 | 3.94 (inactive) | 1.61 (inactive) | 0.371 (inactive) | 0.877 (inactive) | -0.521 | -1.1 (inactive) | -2.7 (inactive) | -1.64 | -0.356 | -0.116 | 0.0181 | 0.568 | -0.0631 | -1.36 | 0.0226 (inactive) | 0.517 | -0.876 | 0.007 (inactive)
3 | CCCNC(=O)[C@@H]1c2ccccc2C(=O)N(C2CCCCC2)[C@H]1c1ccc(CO)cc1 | -0.401 (inactive) | 0.14 | 11 (active) | 0.867 (inactive) | 1.06 (inactive) | 0.72 (inactive) | -0.326 | 0.747 (inactive) | -0.201 (inactive) | -1.24 | 0.285 | -0.144 | 0.107 | -0.524 | 0.0117 | 2.29 | 0.00608 (inactive) | -0.192 | -0.401 | 1.58 (inactive)
4 | CC(C)[Si](OCCCNS(=O)(=O)c1ccc(Br)cc1)(C(C)C)C(C)C | 3.27 (inactive) | -0.0236 | 0.869 (inactive) | 0.0808 (inactive) | -3.37 (inactive) | -0.442 (inactive) | 4.17 | 1.84 (inactive) | -0.843 (inactive) | -3.06 | 0.0609 | 0.279 | -2.5 | -3.23 | -4.09 | -3.5 | 2.29 (inactive) | -0.218 | 0.727 | -0.116 (inactive)
